Our source for the z-score values is PubChem BioAssay.

SMILES strings stand for the structures. Calls of active or inactive are those of the source.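 The calls were made as follows, unless noted: active = z-score of at least 1.8 in each of two replicates, scored against plate mean and spread of sample wells; inactive = the rest.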

Assay [1] is described as follows: survival rescue of mitochondrial mutant cells in low glucose, primary screen, MELAS cybrids, Rieske KO mouse fibroblasts, CellTiter-Glo (AID 1508586;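 active = mean z-score across replicates of 1.96 or higher in either the MELAS or the Rieske mutant cell line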;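 also: test concentration not given here; z relative to plate mean and SD of compound and empty wells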). (ATP-based viability assays read luminescence as a measure of living cells.)
The nature of assay [2]: viability rescue of complex I mutant cybrids, primary screen, cell-based, galactose medium, ATP luminescence (AID 1645843).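 Also: positive z means more ATP and so rescue of galactose-driven cybrid death.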 The settings on record: complex I mutant cybrid cells, 72 h, stronger effect = higher value.
Where [3] appears, read: MELAS cybrid survival, CellTiter-Glo 48 h, stronger effect = higher value.
[4] abbreviates: Rieske KO mouse fibroblast survival, CellTiter-Glo 72 h.

Take `CC(C)Cn1nc(C(=O)NCc2cccnc2)c2c1CCN(C(=O)c1scc3c1OCCO3)C2`: the results for the z-score in assay [1] (setting [3]), in assay [1] (setting [4]) and in assay [2] were -0.675, 5.2 and -1.46 (inactive), respectively.

As for `O=c1c(-c2ccccc2Cl)cc2c(n1Cc1ccncc1)CCN(Cc1ccnc3ccccc13)C2`, the z-score in assay [1] (setting [3]) is -0.09 (inactive); in assay [1] (setting [4]), -0.0903; in assay [2], 0.915 (inactive).

On to `COc1ccc(CN2C[C@H](C(=O)Nc3ccc4c(c3)CCC4)C[C@H](C(=O)N3CCCCC3)C2)cc1OC`, for which the z-score in assay [1] (setting [3]) is 0.5 (inactive); in assay [1] (setting [4]) it was 0.0365; in assay [2], -1.66 (inactive).

With `Cc1ccc(N2CCN(C3CCc4c(c(C(=O)N5CCSCC5)nn4C)C3)CC2)c(C)c1` (stereo not drawn), the z-score in assay [1] (setting [3]) is -0.0351 (inactive); in assay [1] (setting [4]), -0.612; in assay [2], 0.195 (inactive).

For the molecule `CCC(CC)CNc1cc(C(=O)NCCN(C)C)cc(S(=O)(=O)Nc2ccc(OC)cc2)c1`, the z-score was -0.364 (inactive) in assay [1] (setting [3]), 0.972 in assay [1] (setting [4]) and -1.11 (inactive) in assay [2].

Regarding `Cn1nc(C(=O)NCc2cccnc2)c2c1CCN(Cc1ccc3c(c1)Cc1ccccc1-3)C2`, the z-score in assay [1] (setting [3]) is -0.134 (inactive); in assay [1] (setting [4]), -0.0827; in assay [2] it was 0.125 (inactive).

`COCc1ccc(C(=O)N2CCc3c(cc(-c4ccncc4)c(=O)n3CCN3CCCCC3)C2)o1`: the figures for the z-score in assay [1] (setting [3]), in assay [1] (setting [4]) and in assay [2] were -0.345 (inactive), 0.626 and 0.77 (inactive), respectively.

For the molecule `CCn1nc(C(=O)N2CCCC2)c2c1CCC(N1CCN(c3ccccc3OC)CC1)C2` (stereo not drawn), the figures for the z-score in assay [1] (setting [3]), in assay [1] (setting [4]) and in assay [2] were -0.423 (inactive), -0.558 and -0.48 (inactive), respectively.

Regarding `Cc1ccnn1CCC(=O)N1CCc2c(cc(Cc3ccccc3F)c(=O)n2Cc2cccnc2)C1`, the z-score in assay [1] (setting [3]) is -0.36 (inactive); in assay [1] (setting [4]), -0.461; in assay [2], 0.325 (inactive).

With `C[C@H](O)[C@H]1NC(=O)[C@@H]2C[C@H](NC(=O)Nc3cccc(F)c3)CN2C1=O`, the z-score is 0.0941 (inactive) in assay [1] (setting [3]), 0.103 in assay [1] (setting [4]) and -0.26 (inactive) in assay [2].

Regarding `CC(C)C[C@H]1NC(=O)[C@H]2CN(C(=O)OCc3ccccc3)CCN2C1=O`, the values for the z-score in assay [1] (setting [3]), in assay [1] (setting [4]) and in assay [2] were -0.0626 (inactive), -0.118 and -0.205 (inactive), respectively.

With `CC(C)[C@@H]1NC(=O)[C@H]2CN(C(=O)c3ccccc3Cl)CCN2C1=O`, the z-score was -0.296 (inactive) in assay [1] (setting [3]), -0.445 in assay [1] (setting [4]) and 1.57 (inactive) in assay [2].

In the case of `CC(C)C[C@@H]1NC(=O)[C@H]2CN(S(=O)(=O)c3cccc4ccccc34)CCN2C1=O`, the z-score in assay [1] (setting [3]) was -0.496 (inactive); in assay [1] (setting [4]), -0.159; in assay [2], -0.92 (inactive).

As for `CC(C)CCNc1cc(C(=O)N[C@H]2CCCCNC2=O)cc(S(=O)(=O)NC(C)C)c1`, the results for the z-score in assay [1] (setting [3]), in assay [1] (setting [4]) and in assay [2] were -0.205 (inactive), 0.262 and -0.51 (inactive), respectively.

Consider `O=C(Oc1ccccc1)N1CCN2C(=O)[C@@H]3C[C@@H](O)CN3C(=O)[C@H]2C1`, for which the z-score is 1.95 (inactive) in assay [1] (setting [3]), -0.267 in assay [1] (setting [4]) and -0.655 (inactive) in assay [2].

`COc1ccc(/C=C/CN2CCc3c(cc(-c4cccc(-n5nc(C)cc5C)c4)c(=O)n3C)C2)cc1`: the z-score in assay [1] (setting [3]) was -0.672 (inactive); in assay [1] (setting [4]), -0.157; in assay [2], -0.63 (inactive).

For the molecule `Cc1csc(-c2cc(C(=O)N3CCC(N(C)C)C3)cc(S(=O)(=O)N3CCOCC3)c2)c1` (stereo not drawn), the z-score is -0.101 (inactive) in assay [1] (setting [3]), 0.349 in assay [1] (setting [4]) and 0.805 (inactive) in assay [2].

Regarding `C[C@@H](O)[C@@H]1NC(=O)[C@@H]2C[C@H](NCc3cc4ccccc4s3)CN2C1=O`, the z-score in assay [1] (setting [3]) is -0.64 (inactive); in assay [1] (setting [4]), -0.73; in assay [2] it was -0.615 (inactive).

On to `CC(C)CCNc1cc(C(=O)NCCn2ccnc2)cc(S(=O)(=O)Nc2ccccc2)c1`, for which the figures for the z-score in assay [1] (setting [3]), in assay [1] (setting [4]) and in assay [2] were -0.318 (inactive), -0.223 and -0.47 (inactive), respectively.

In the case of `CC(C)C[C@H]1C(=O)N2CCN(Cc3cnn(-c4ccccc4)c3)C[C@@H]2C(=O)N1C`, the z-score in assay [1] (setting [3]) is 0.221 (inactive); in assay [1] (setting [4]), -0.165; in assay [2] it was -0.345 (inactive).

As to `Cc1ccc(Cl)cc1NC(=O)N[C@H]1C[C@H]2C(=O)N[C@H](C(C)C)C(=O)N2C1`, the z-score in assay [1] (setting [3]) was -0.17 (inactive); in assay [1] (setting [4]), 0.0408; in assay [2] it was -0.745 (inactive).

Take `CC(C)OCCNC1CCc2c(c(C(=O)N(C)Cc3ccccc3)nn2C)C1` (stereo not drawn): the z-score in assay [1] (setting [3]) is 0.055 (inactive); in assay [1] (setting [4]), -0.804; in assay [2] it was 0.48 (inactive).

`CC(C)N1C(=O)N(C)C2(CCN(Cc3ccc4c(c3)Cc3ccccc3-4)CC2)C1=O`: the z-score in assay [1] (setting [3]) is -0.247 (inactive); in assay [1] (setting [4]), -0.55; in assay [2], 0.225 (inactive).

For `CCn1nc(C(=O)N2CCCCC2)c2c1CCC(NCc1ccc3c(c1)OCO3)C2` (stereo not drawn), the z-score in assay [1] (setting [3]) is -0.251 (inactive); in assay [1] (setting [4]), 0.426; in assay [2], -1.14 (inactive).

Turning to `COc1ccc(CN2C[C@@H](COc3cccc(C(F)(F)F)c3)C[C@@H](C(=O)NCC(C)C)C2)cc1OC`, the results for the z-score in assay [1] (setting [3]), in assay [1] (setting [4]) and in assay [2] were -0.34 (inactive), 0.0165 and -1.45 (inactive), respectively.

As for `CCc1nc(CNc2cc(C(=O)NCc3ccccn3)cc(S(=O)(=O)N3CCCC3)c2)c(C)[nH]1`, the z-score in assay [1] (setting [3]) is -0.302 (inactive); in assay [1] (setting [4]) it was -0.597; in assay [2], 0.97 (inactive).
